Test results published in PubChem BioAssay (NCATS).
Where “and” joins values, the source holds several entries; their conditions need not be identical. Equal values may be shown once. Inconclusive results are not listed. Calls of active or inactive are those of the source. Unless noted, calls follow the shape of the full dose curve.

Columns and labels:
[1] = molecular target: Peroxisome proliferator-activated receptor delta (Homo sapiens) (UniProt Q03181); assay: qHTS assay for small molecule agonists of peroxisome proliferator-activated receptor delta signaling (AID 588534);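 also: 0% = DMSO basal wells and 100% = positive control agonist at 10 µM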
How it was run: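 Cell-based beta-lactamase reporter assay run in agonist mode: cells seeded and incubated 5 hrs at 37 C, compounds added and incubated 18 hrs at 37 C. CCF4 dye fluorescence read after 2 hrs at RT; EC50 and efficacy from Hill fits.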

[2] = qHTS assay for small molecule antagonists of peroxisome proliferator-activated receptor delta signaling (AID 588535; active = well fitted inhibition curve with a large enough effect in the signal ratio, with a control signal flat, not every such curve was filed as active; the % refers to the signal ratio;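 as to max response: cells co-treated with a PPAR-delta agonist as stimulator during compound exposure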); details: HEK293T PPARd-UAS-bla, beta-lactamase FRET ratio, 18 h; 460 nm channel
How it was run: (§1)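 Cell-based beta-lactamase assay in antagonist mode: 4000 HEK293T PPAR-delta-UAS-bla cells per well, 5 hr preincubation then 18 hr compound incubation at 37 C. IC50 obtained by Hill equation fitting.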

[3] = molecular target: Peroxisome proliferator-activated receptor delta (Homo sapiens) (UniProt Q03181); assay: as above
How it was run: as §1

[4] = molecular target: Vitamin D3 receptor (Homo sapiens) (UniProt P11473); assay: qHTS assay for small molecule antagonists of vitamin D receptor signaling (AID 588541);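 also: receptor activated by calcitriol during compound treatment; series mostly up to about 77 µM; % is scaled to controls: 0 for no effect and ±100 for the full control effect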
How it was run: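 Antagonist-mode beta-lactamase reporter assay: HEK293T VDR-UAS-bla cells were exposed to titrated compound alongside 1-alpha,25-dihydroxyvitamin D3 at 3 nM final for 16 h. Values were normalized to the 50 nM agonist control and DMSO basal, with IC50 and efficacy from Hill equation fits.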

[5] = molecular target: Vitamin D3 receptor (Homo sapiens) (UniProt P11473); assay: qHTS assay for small molecule agonists of vitamin D receptor signaling (AID 588543);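 also: 0% = DMSO basal and 100% = reference agonist control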
How it was run: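 Agonist-mode beta-lactamase reporter: HEK293T VDR-UAS-bla cells in charcoal-stripped 2% FBS, compound series 16 h 37 C, CCF4 2 h RT. EC50 from Hill fit, scaled against DMSO and 50 nM calcitriol control.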

[6] = qHTS assay for small molecule agonists of retinoid X receptor alpha signaling (AID 588544); details: HEK293T RXRa-UAS-bla, beta-lactamase reporter, 18 h; 530 nm emission;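 as to activation: 0% = DMSO basal wells and 100% = reference agonist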
[7] = molecular target: Retinoic acid receptor RXR-alpha (Homo sapiens) (UniProt P19793); assay: as above
[8] = molecular target: Thyroid hormone receptor beta (Homo sapiens) (UniProt P10828); assay: qHTS assay for small molecule agonists of thyroid hormone receptor beta signaling (AID 588545)
How it was run: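 Agonist-mode beta-lactamase reporter assay, HEK 293 cells, 2% charcoal/dextran FBS; cells plated 4 hrs, compound 18 hrs at 37 C, CCF4 2 hrs RT. Normalized to 10 nM T3 (100%) and DMSO (0%); Hill fit gives EC50, efficacy.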

[9] = qHTS assay for small molecule antagonists of retinoid X receptor alpha signaling (AID 588546; active = well fitted inhibition curve with a large enough effect in the signal ratio, with a control signal flat, not every such curve was filed as active; the % refers to the signal ratio;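 also: cells stimulated with 9-cis-retinoic acid as agonist; % is scaled to controls: 0 for no effect and ±100 for the full control effect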); details: HEK293T RXRa-UAS-bla, beta-lactamase ratio, antagonist mode; measured here: W530 green channel, cytotoxicity proxy
How it was run: (§2)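 Beta-lactamase reporter inhibition, read as CCF4 fluorescence ratio (ex 405, em 460/530 nm) after 2 h at RT. HEK293T UAS-bla cells, 2500/well, were stimulated with 9-cis-RA at 500 or 100 nM final alongside test compound for 18 h at 37 C.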

[10] = molecular target: Retinoic acid receptor RXR-alpha (Homo sapiens) (UniProt P19793); assay: as above; details: HEK293T RXRa-UAS-bla, beta-lactamase ratio, antagonist mode
How it was run: as §2

[11] = qHTS assay for small molecule activators of the p53 signaling pathway (AID 651743; active = well fitted activation curve with a large enough effect in the signal ratio, not every such curve was filed as active; the % refers to the signal ratio; also: potency is read from the fitted curve at half-maximal effect; as to activation: series mostly up to about 92 µM; % of control where 0% means no effect); details: HCT-116 p53RE-bla, beta-lactamase FRET ratio, 16 h; activation: stronger effect = higher value
How it was run: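 Screen for p53 pathway agonists uses stably transfected p53RE-bla HCT-116 cells, 4,000 per well, treated 16 h at 37 C with compounds in DMSO.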

[12] = qHTS assay for small molecule activators of the nuclear factor-kappa B (NF-kB) signaling pathway (AID 651749; active = well fitted activation curve with a large enough effect in the signal ratio; the % refers to the signal ratio; also: series mostly up to about 77 µM; % of control where 0% means no effect); details: NF-kB-bla ME-180 cells, beta-lactamase FRET ratio, 16 h; activation: stronger effect = higher value
How it was run: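 Stably transfected ME-180 line; NF-kB response element upstream of beta-lactamase. Treatment: compound or DMSO, 16 hr. Detection: fluorescent FRET substrate.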

[13] = qHTS assay for environmental chemicals that activate the Aryl hydrocarbon Receptor (AhR) signaling pathway (AID 651777; active = well fitted curve in the direction sought with a large enough effect; an effect the other way counts as inactive or inconclusive; also: % of control where 0% means no effect; nearly all actives have a fitted effect of over 15% in size); details: 1A2-DRE human hepatoma cells, luciferase, 24 h; activation: stronger effect = higher value
How it was run: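 Stable CYP1A2 promoter/DRE-luciferase human hepatoma line treated 24 hr; One-Glo luminescence, 30 min RT.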

[14] = molecular target: Peroxisome proliferator-activated receptor alpha (Homo sapiens) (UniProt Q07869); assay: qHTS assay for small molecule agonists of the peroxisome proliferator-activated receptor alpha (PPARalpha) signaling pathway (AID 651778; active = well fitted curve in the direction sought with a large enough effect; an effect the other way counts as inactive or inconclusive; also: potency is read from the fitted curve at half-maximal effect; as to max response: % of control where 0% means no effect); details: PathHunter PPARalpha complementation, chemiluminescence, 6 h; max response: stronger effect = higher value
How it was run: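 Chemiluminescence from complemented enzyme reported PPARalpha activation in cells after 6 hr of compound treatment at 37 C. The detection reagent was incubated for 60 min at room temperature, and compounds were scored as agonists.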

[15] = qHTS assay for small molecule agonists of the antioxidant response element (ARE) signaling pathway measured by Nrf2-dependant transcriptional activity (AID 720636; active = well fitted curve in the direction sought with a large enough effect in the repeat runs; an effect the other way counts as inactive or inconclusive;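 also: HepG2 cells with an ARE-driven luciferase reporter; % of control where 0% means no effect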)
How it was run: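 Reporter gene assay, HepG2 ARE-luc: 16 hr compound, 37 C, 5% CO2; read-out luciferase luminescence.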

[16] = qHTS assay for small molecule agonists of the antioxidant response element (ARE) signaling pathway measured by Nrf2-dependant transcriptional activity - cell viability counter screen (AID 720653; active = well fitted curve in the direction sought with a large enough effect in the repeat runs; an effect the other way counts as inactive or inconclusive; also: % is scaled to controls: 0 for no effect and ±100 for the full control effect); details: ARE-bla HepG2 viability, CellTiter-Glo ATP luminescence, 16 h; max response: stronger effect = lower value
How it was run: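 Cytotoxicity counter screen: intracellular ATP quantified by CellTiter-Glo luminescence in the same ARE-bla HepG2 plates, after 16 h compound exposure and a 2 h beta-lactamase substrate step.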

[17] = qHTS assay for cell viability of HEK293 cells (AID 743288; active = well fitted curve in the direction sought with a large enough effect; an effect the other way counts as inactive or inconclusive; also: % is scaled to controls: 0 for no effect and ±100 for the full control effect; nearly all actives have a fitted effect of over 50% in size); details: ATP luminescence (CellTiter-Glo), 18 h; max response: stronger effect = lower value
How it was run: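 Total intracellular ATP, measured with a luciferase-coupled reagent, indicates the number of viable HEK293 cells. Exposure to test chemicals lasts 18 h at 37 C in 1,536-well format at 2,000 cells/well.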

[18] = qHTS assay for cell viability of the p53RE-bla HCT-116 cell line (AID 743292; active = well fitted curve in the direction sought with a large enough effect; an effect the other way counts as inactive or inconclusive; also: % is scaled to controls: 0 for no effect and ±100 for the full control effect; nearly all actives have a fitted effect of over 55% in size)
How it was run: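 Readout: CellTiter-Glo luminescence after 30 min RT. Treatment: compounds in DMSO, 16 h, 37 C. Cells: CellSensor p53RE-bla HCT-116, 4,000/well, preincubated 5 h.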

[19] = molecular target: Nuclear receptor subfamily 1 group I member 2 (Rattus norvegicus) (UniProt Q9R1A7); assay: qHTS assay for small molecule activators of the rat pregnane X receptor (rPXR) signaling pathway (AID 651751; call rule not given here; also: 0% is about no effect); details: rPXR reporter cells, luciferase (One-Glo), 24 h
[20] = molecular target: Bile acid receptor (Homo sapiens) (UniProt Q96RI1); assay: qHTS assay for small molecule agonists of farnesoid X receptor signaling (AID 588527); details: HEK293T FXR-UAS-bla, beta-lactamase ratio, 16 h; activation: stronger effect = higher value;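 also: series mostly up to about 77 µM; 0% = vehicle basal and 100% = reference agonist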
How it was run: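 Quantitative HTS used FXR-UAS-bla HEK293T cells with 16 h compound incubation at 37 C. EC50 values came from concentration-response curves normalized to chenodeoxycholic acid.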

Chain of Retinoic acid receptor RXR-alpha (Homo sapiens) (P19793 whole entry, looked up): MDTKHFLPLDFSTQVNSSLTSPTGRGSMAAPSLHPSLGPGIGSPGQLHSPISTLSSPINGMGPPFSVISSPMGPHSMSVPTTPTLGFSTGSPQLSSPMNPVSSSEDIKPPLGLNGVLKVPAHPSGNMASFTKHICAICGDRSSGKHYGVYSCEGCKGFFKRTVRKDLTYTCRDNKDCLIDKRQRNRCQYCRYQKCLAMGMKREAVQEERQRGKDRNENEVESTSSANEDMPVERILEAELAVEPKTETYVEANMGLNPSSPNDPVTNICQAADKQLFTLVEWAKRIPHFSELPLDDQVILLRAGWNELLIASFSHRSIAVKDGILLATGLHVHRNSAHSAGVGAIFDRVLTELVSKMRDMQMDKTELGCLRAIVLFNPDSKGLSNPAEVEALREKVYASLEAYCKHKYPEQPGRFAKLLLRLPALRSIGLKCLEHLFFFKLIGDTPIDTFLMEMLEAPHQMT
Chain of Nuclear receptor subfamily 1 group I member 2 (Rattus norvegicus) (Q9R1A7 whole entry, looked up): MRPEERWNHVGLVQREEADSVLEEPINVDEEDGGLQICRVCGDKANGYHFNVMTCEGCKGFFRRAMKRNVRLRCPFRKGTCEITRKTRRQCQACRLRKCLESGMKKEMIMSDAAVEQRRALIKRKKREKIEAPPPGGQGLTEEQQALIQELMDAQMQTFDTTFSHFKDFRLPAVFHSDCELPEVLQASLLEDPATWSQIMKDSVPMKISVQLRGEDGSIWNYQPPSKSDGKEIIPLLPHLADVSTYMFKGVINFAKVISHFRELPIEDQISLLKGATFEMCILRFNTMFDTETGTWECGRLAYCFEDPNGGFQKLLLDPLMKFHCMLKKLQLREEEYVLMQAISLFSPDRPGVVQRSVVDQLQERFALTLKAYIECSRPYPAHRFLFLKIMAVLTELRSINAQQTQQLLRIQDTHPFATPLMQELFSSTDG
Chain of Bile acid receptor (Homo sapiens) (Q96RI1 whole entry, looked up): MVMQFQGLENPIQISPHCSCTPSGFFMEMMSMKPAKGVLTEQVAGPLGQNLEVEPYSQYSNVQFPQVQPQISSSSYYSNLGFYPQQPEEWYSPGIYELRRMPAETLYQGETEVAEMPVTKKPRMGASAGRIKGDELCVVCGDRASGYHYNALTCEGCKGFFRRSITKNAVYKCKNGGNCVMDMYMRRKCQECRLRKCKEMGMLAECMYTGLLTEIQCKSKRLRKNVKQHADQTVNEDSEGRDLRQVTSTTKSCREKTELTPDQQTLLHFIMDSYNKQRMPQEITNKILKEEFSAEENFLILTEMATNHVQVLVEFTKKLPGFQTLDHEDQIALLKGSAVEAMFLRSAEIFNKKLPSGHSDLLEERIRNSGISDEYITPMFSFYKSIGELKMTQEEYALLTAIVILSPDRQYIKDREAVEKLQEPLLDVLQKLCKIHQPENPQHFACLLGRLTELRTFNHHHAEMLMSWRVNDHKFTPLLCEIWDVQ
Chain of Vitamin D3 receptor (Homo sapiens) (P11473 whole entry, looked up): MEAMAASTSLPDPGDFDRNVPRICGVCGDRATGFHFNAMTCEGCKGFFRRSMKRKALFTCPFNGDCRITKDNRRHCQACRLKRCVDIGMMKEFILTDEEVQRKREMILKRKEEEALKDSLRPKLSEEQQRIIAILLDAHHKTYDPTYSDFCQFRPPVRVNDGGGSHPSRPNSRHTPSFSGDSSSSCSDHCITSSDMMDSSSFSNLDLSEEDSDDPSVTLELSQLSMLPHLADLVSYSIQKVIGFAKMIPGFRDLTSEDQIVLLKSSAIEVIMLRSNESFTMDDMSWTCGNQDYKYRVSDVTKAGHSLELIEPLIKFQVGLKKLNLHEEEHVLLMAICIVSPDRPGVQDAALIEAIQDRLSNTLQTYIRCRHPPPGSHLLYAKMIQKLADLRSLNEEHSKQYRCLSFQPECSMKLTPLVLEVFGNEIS
Chain of Peroxisome proliferator-activated receptor delta (Homo sapiens) (Q03181 whole entry, looked up): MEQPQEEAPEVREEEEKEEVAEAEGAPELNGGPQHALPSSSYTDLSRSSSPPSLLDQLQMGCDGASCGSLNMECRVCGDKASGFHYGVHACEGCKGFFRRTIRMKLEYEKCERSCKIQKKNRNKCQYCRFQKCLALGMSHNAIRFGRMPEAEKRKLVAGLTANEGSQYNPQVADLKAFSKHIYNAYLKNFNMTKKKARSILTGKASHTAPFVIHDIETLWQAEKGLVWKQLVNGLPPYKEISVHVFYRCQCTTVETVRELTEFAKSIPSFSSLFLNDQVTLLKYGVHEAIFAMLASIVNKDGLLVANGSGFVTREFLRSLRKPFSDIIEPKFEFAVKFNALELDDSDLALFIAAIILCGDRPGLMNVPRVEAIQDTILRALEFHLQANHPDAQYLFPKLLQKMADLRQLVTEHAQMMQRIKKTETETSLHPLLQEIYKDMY
Chain of Thyroid hormone receptor beta (Homo sapiens) (P10828 whole entry, looked up): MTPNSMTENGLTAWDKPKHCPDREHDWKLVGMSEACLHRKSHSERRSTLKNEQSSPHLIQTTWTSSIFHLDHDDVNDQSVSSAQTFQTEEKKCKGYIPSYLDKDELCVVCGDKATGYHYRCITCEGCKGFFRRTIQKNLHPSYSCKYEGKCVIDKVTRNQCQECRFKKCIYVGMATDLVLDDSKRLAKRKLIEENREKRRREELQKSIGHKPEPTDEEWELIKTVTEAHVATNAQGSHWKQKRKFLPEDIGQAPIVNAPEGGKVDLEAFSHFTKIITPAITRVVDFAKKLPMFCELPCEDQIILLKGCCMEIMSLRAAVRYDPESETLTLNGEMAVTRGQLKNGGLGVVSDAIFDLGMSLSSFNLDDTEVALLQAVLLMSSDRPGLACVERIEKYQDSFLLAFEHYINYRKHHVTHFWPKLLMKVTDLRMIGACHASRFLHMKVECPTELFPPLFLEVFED
Chain of Peroxisome proliferator-activated receptor alpha (Homo sapiens) (Q07869 whole entry, looked up): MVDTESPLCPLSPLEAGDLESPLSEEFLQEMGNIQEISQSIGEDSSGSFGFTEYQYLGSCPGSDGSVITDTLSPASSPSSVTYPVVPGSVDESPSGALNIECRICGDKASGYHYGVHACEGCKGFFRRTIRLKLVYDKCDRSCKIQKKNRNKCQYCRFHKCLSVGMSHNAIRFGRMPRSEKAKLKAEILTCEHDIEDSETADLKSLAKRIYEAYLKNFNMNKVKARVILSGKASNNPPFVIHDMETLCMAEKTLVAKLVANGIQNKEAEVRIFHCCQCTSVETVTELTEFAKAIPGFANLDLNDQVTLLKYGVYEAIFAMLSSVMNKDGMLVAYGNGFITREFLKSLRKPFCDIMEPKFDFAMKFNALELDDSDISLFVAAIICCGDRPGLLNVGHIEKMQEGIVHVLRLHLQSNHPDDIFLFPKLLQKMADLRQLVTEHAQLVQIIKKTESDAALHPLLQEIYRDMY

CC(C)N1C(=O)N(c2ccccc2)CSC1=NC(C)(C)C
15.4% and 12.1%: max response [6]
0.399%: max response [9]
inactive: outcome [1] | Potency [3] | Potency [4] | outcome [5] | Potency [7] | Potency [8] | max response [10] -33.9% | activation [11] -1.27% and 6.3% | activation [12] 0.243% and -2.38% | activation [13] -0.494% and 3.86% | max response [14] 0.0616% and 14.7% | Potency [15] | max response [16] 13.9% and -6.65% | max response [17] -17.9% | Potency [18] | max response [19] 13.3% and 1.8%
43.5%: max response [2]

N#Cc1cc(I)c(O)c(I)c1
43.3%: max response [2]
19.3%: max response [6]
0.0011%: max response [9]
active: Potency [11] 44.7 µM | Potency [14] 15.8 µM
inactive: outcome [1] | Potency [3] | Potency [4] | outcome [5] | Potency [7] | Potency [8] | max response [10] -13.5% | activation [12] 1.07% | activation [13] -1.69% | Potency [15] | max response [16] -6.44% | max response [17] -4.72% | Potency [18] | max response [19] -7.71%

CCOP(=S)(OCC)SCSP(=S)(OCC)OCC
-10.3%: max response [9]
36.7%: max response [2]
inactive: Potency [3] | Potency [4] | outcome [5] | Potency [8] | max response [10] -4.31% | activation [11] -5.14% | activation [12] -2.5% | activation [13] 3.33% | max response [14] -1.9% | Potency [15] | max response [16] -0.915% | max response [17] -18.3% | Potency [18]

O=CNC(N1CCN(C(NC=O)C(Cl)(Cl)Cl)CC1)C(Cl)(Cl)Cl (stereo not given)
-14.2%: max response [6]
inactive: outcome [1] | Potency [3] | Potency [4] | outcome [5] | Potency [7] | Potency [8] | activation [11] -7.11% | activation [12] -2.29% | activation [13] 0.502% | max response [14] -1.75% | Potency [15] | max response [16] -22.2% | max response [17] -20.2%
26.2%: max response [2]

N#CCNC(=O)c1cnccc1C(F)(F)F
inactive: activation [20] -0.0822% | outcome [1] | Potency [3] | Potency [4] | Potency [7] | Potency [8] | max response [10] -7.71% | activation [11] -2.69% | activation [13] 1.26% | max response [14] -0.401% | Potency [15] | max response [16] -0.0757% | max response [17] -6.61% | Potency [18] | max response [19] 3.48%
-6.46%: max response [9]
-20.3%: max response [2]
-4.19%: max response [6]

Cc1cc(Cl)ccc1O[C@H](C)C(=O)O
-13.3%: max response [6]
inactive: outcome [1] | Potency [7] | Potency [8] | max response [10] -2.52% | activation [11] -0.679% | activation [12] 0.599% | activation [13] -2.24% | max response [14] -1.51% | Potency [15] | max response [16] 7.37% | max response [17] 0.74% | Potency [18] | max response [19] -1.45%
-16.8%: max response [9]

CNP(=O)(OC)Oc1ccc(C(C)(C)C)cc1Cl (stereo not given)
2.01%: max response [9]
10.3%: max response [6]
inactive: outcome [1] | Potency [3] | Potency [4] | outcome [5] | Potency [7] | max response [10] 11.9% | activation [11] 6.28% | activation [12] 1.2% | activation [13] 5.81% | max response [14] -2.32% | max response [16] 8.45% | max response [17] -10.1% | Potency [18] | max response [19] 11.5%
45%: max response [2]

Brc1ccc(Oc2ccccc2)cc1
-12.9%: max response [6]
2.82%: max response [2]
-7.34%: max response [9]
inactive: outcome [1] | Potency [3] | Potency [4] | outcome [5] | Potency [7] | max response [10] 1.13% | activation [11] 1.17% | activation [12] -2.79% | activation [13] -0.643% | max response [14] -0.584% | Potency [15] | max response [16] -10.2% | max response [17] -5.38% | Potency [18] | max response [19] -2.47%

Cc1ccn2nc(S(=O)(=O)Nc3c(F)cccc3F)nc2n1
2.3%: max response [9]
inactive: activation [20] -2.19% | outcome [1] | Potency [3] | Potency [4] | outcome [5] | Potency [7] | max response [10] -2.18% | activation [13] -0.461% | max response [14] 0.276% | Potency [15] | max response [16] 14.2% | Potency [18] | max response [19] -3.4%
-22%: max response [6]
35.3%: max response [2]

CCC[CH2][Sn]([CH2]CCC)([CH2]CCC)[CH2]CCC
inactive: activation [20] 3.44% | outcome [1] | Potency [3] | Potency [4] | outcome [5] | Potency [8] | max response [10] 4.03% | activation [11] -3.46% | activation [12] 1.03% | activation [13] 0.926% | max response [14] -1.25% | Potency [15] | max response [16] 1.93% | max response [17] -5.3% | Potency [18] | max response [19] 8.28%
6.88%: max response [9]
0.148%: max response [2]
